{"source": "PubChem BioAssay (EPA / NIEHS)", "note": "Where “and” joins values, the source holds several entries; their conditions need not be identical. Equal values may be shown once. More than one record can exist for a structure, and the calls need not agree. Calls of active or inactive are those of the source. How the source made its calls: active means hit-call score of the fitted dose curve at least 0.9, where 1 is the maximum; inactive means score below 0.9.", "data": [{"read-out": "CD40, CD40 (gene 958)", "assay": "BSK_SAg_CD40: BioMAP Diversity Plus: SAg Assay for CD40 Biomarker Activity (AID 2283088)", "conditions": "primary human HUVEC with PBMC; actives raise or lower the signal", "procedure": "BSK_SAg is a cell-based, multiplexed-readout assay that uses umbilical vein endothelium and peripheral blood mononuclear cells, a human vascular primary cell co-culture, with measurements taken at 24 hours after chemical dosing in a 96-well plate.BSK_SAg_CD40 is one of 10 assay component(s) measured or calculated from the BSK_SAg assay. It is designed to make measurements of enzyme-linked immunosorbent assay, a form of binding reporter, as detected with fluorescence intensity signals by Enzyme-linked immunosorbent assay technology.Data from the assay component BSK_SAg_CD40 was analyzed into 1 assay endpoint. This assay endpoint, BSK_SAg_CD40, was analyzed with bidirectional fitting relative to DMSO as the negative control and baseline of activity. Using a type of binding reporter, gain or loss-of-signal activity can be used to understand changes in the signaling as they relate to the gene CD40. Furthermore, this assay endpoint can be referred to as a primary readout, because this assay has produced multiple assay endpoints where this one serves a signaling function. To generalize the intended target to other relatable targets, this assay endpoint is annotated to the cytokine intended target family, where the subfamily is inflammatory factor.\nThe levels of cell surface (or secreted, indicated by the prefix \"s\") biomarker endpoints were measured by ELISA. Overt cytotoxicity to cells in confluent adherent cultures (all systems other than the BT system) was assessed by measuring total protein levels using sulforhodamine B (SRB) staining in parallel cultures at the time of biomarker measurements, indicated as SRB endpoints. For proliferation assays for adherent cell types, individual cell types are cultured at sub-confluence and relative cell numbers quantified by SRB staining at time points optimized for each system (48 h: 3C and CASM3C systems; 72 h: BT and HDF3CGF systems; 96 h: SAg system). SRB was performed by staining cells with 0.1% SRB after fixation with 10% TCA and reading wells at 560 nm.Viability and proliferation of PBMC (T cells) was quantified by Alamar Blue reduction for the SAg and BT systems. For PBMC viability (referred to as PBMC Cytotoxicity within the assay endpoint names), cells were plated (75,000/well in a 96-well plate) and then chemical samples added for 1 h before addition of activators, SEB and TSST-1 (20 ng/mL final concentration each). Cells were incubated for 90 h. Then, Alamar Blue (20 uL/well) (Invitrogen, Cat DAL1100) was added for 6 h, and the plates were read with a fluorescence microplate reader at 546/580 nm (excitation/emission). For PBMC proliferation, cells were plated and activated as above but incubated for only 16 h prior to addition of Alamar Blue. Plates were read after 6 h.", "values": [{"compound": "O=C1OC2(c3ccccc31)c1cc(I)c(O)c(I)c1Oc1c2cc(I)c(O)c1I", "AC50": "12 µM (active)"}, {"compound": "O=C(NO)c1ccccc1", "outcome": "inactive"}, {"compound": "CN(C)CCOC(c1ccccc1)c1ccccc1", "outcome": "inactive"}, {"compound": "CCCCCCCCCCCCCCC", "outcome": "inactive"}, {"compound": "O=C(CC(=O)C(F)(F)C(F)(F)C(F)(F)F)c1cccs1", "AC50": "17 µM (active) and 16.2 µM (active)"}, {"compound": "O=C(NCc1ncc(C(F)(F)F)cc1Cl)c1c(Cl)cccc1Cl", "outcome": "inactive"}, {"compound": "O=C1c2ccc(O)c(O)c2C(=O)c2c(O)ccc(O)c21", "outcome": "inactive"}, {"compound": "O=C(O)CCC(F)(F)C(F)(F)C(F)(F)C(F)(F)C(F)(F)F", "outcome": "inactive"}, {"compound": "Cc1ccc(N=Nc2c(O)ccc3ccccc23)c(C)c1", "outcome": "inactive"}, {"compound": "CCOC(=O)CN[C@@H](C(=O)N1CC[C@H]1C(=O)NCc1ccc(/C(N)=N/O)cc1)C1CCCCC1", "outcome": "inactive"}, {"compound": "COc1cc(OC)nc(NC(=O)NS(=O)(=O)Nc2ccccc2C(=O)N(C)C)n1", "outcome": "inactive"}, {"compound": "CCCCC(CC)C(=O)O", "note": "(stereo not given)", "outcome": "inactive"}, {"compound": "Oc1c(Cl)cc(Cl)cc1Sc1cc(Cl)cc(Cl)c1O", "AC50": "13.8 µM (active) and 9.99 µM (active)"}, {"compound": "CC(=O)Nc1ccc(O)cc1", "outcome": "inactive"}, {"compound": "OCC(F)(F)C(F)(F)C(F)(F)C(F)(F)C(F)(F)C(F)(F)C(F)(F)C(F)(F)C(F)(F)C(F)(F)C(F)(F)F", "outcome": "inactive"}, {"compound": "O=P(O)(O)CCC(F)(F)C(F)(F)C(F)(F)C(F)(F)C(F)(F)C(F)(F)C(F)(F)C(F)(F)F", "AC50": "30 µM (active)", "outcome": "inactive"}, {"compound": "CN(Cc1cnc2nc(N)nc(N)c2n1)c1ccc(C(=O)N[C@@H](CCC(=O)O)C(=O)O)cc1", "outcome": "inactive"}, {"compound": "O=C(O)CCC(F)(F)C(F)(F)C(F)(F)C(F)(F)C(F)(F)C(F)(F)F", "outcome": "inactive"}, {"compound": "Oc1cc2ccccc2cc1O", "outcome": "inactive"}, {"compound": "CC[N+](CC)(CC)Cc1ccccc1", "outcome": "inactive"}, {"compound": "CN(CCO)S(=O)(=O)C(F)(F)C(F)(F)C(F)(F)C(F)(F)C(F)(F)C(F)(F)C(F)(F)C(F)(F)F", "outcome": "inactive"}, {"compound": "CS(=O)(=O)c1ccc([C@@H](CC2CCCC2)C(=O)Nc2cnccn2)cc1Cl", "outcome": "inactive"}, {"compound": "C=COC(=O)C(C)(C)CCCCCC", "AC50": "4.12 µM (active)"}, {"compound": "O=P(O)(O)CCC(F)(F)C(F)(F)C(F)(F)C(F)(F)C(F)(F)C(F)(F)F", "outcome": "inactive"}, {"compound": "O=C(CCCN1CCC(O)(c2ccc(Cl)cc2)CC1)c1ccc(F)cc1", "outcome": "inactive"}, {"compound": "CC(C)(C)c1ccc(O)c(O)c1", "AC50": "27.3 µM (active)"}, {"compound": "CCCCc1oc2ccccc2c1C(=O)c1cc(I)c(OCCN(CC)CC)c(I)c1", "AC50": "10.5 µM (active)"}, {"compound": "CCCCCCCCCCCCOS(=O)(=O)O", "outcome": "inactive"}, {"compound": "Cc1[nH]nc2c1N=C(c1ccccc1Cl)c1cc([N+](=O)[O-])ccc1N2", "AC50": "4.7 µM (active)"}, {"compound": "CCCCCCCCCCCC", "outcome": "inactive"}, {"compound": "COC1=CC(=O)C[C@@H](C)[C@]12Oc1c(Cl)c(OC)cc(OC)c1C2=O", "outcome": "inactive"}, {"compound": "N=C(N)c1ccc(OCCCCCOc2ccc(C(=N)N)cc2)cc1", "outcome": "inactive"}, {"compound": "NC(=NCCCCCCN=C(N)/N=C(\\N)Nc1ccc(Cl)cc1)/N=C(\\N)Nc1ccc(Cl)cc1", "AC50": "5.1 µM (active)"}, {"compound": "CCCCC=O", "outcome": "inactive"}, {"compound": "C[C@]12CC[C@@H]3c4ccc(O)cc4CC[C@H]3[C@@H]1C[C@@H](O)[C@@H]2O", "outcome": "inactive"}, {"compound": "C=CC(=C)CC/C=C(\\C)CCC=C(C)C", "outcome": "inactive"}, {"compound": "C=CC(C)(CCC=C(C)C)OC(C)=O", "note": "(stereo not given)", "outcome": "inactive"}, {"compound": "OCC(CO)(CBr)CBr", "outcome": "inactive"}, {"compound": "COc1cccc(O)c1", "outcome": "inactive"}]}]}
